Reference: PubChem BioAssay (NCATS)
Inconclusive results are not listed. Entries that show only a call come without a potency. Values without a mark were called inactive. Active and inactive are the calls of the source. Calls follow the shape of the dose curve; as a rule, active = well fitted cell-killing curve with a large enough effect; inconclusive = small, poorly fitted or top-dose-only effect, or effect the other way; inactive = flat fitted curve, though single readings scatter.

What was measured:
Assay in all cases: Primary qHTS to identify gynecologic anti-cancer compounds using libraries of approved drugs and bioactive compounds (AID 1345084); also: nearly all actives have a fitted effect of over 55% in size
Details in all cases: Gynecologic cancer cell panel viability, ATPlite luminescence, 48 h; series mostly up to 57.5 µM
PA-1 = test system: PA-1
How it was run: (§1)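 Cells, 1,000 per well, plated 16 h, then exposed 48 h at 37 C to compounds. Viability by ATPlite luminescence after 15 min at room temperature.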

SKOV3 = test system: SKOV3
How it was run: as §1

Tov-21-G = test system: Tov-21-G
How it was run: as §1

Tov112D = test system: Tov112D
How it was run: as §1
Potency is read from the fitted curve at half-maximal effect.

SMILES	Potency (PA-1)	Potency (SKOV3)	Potency (Tov-21-G)	Potency (Tov112D)
O=[N+]([O-])c1ccc(Oc2ccc3c(c2)CCC(c2ccccc2)O3)nc1 (stereo not given)	inactive	inactive	inactive	inactive
Cc1cnn(-c2ccccc2)c1NC(=O)COCc1ccccc1	inactive	inactive	inactive	inactive
CCC(C(C)O)n1ncn(-c2ccc(N3CCN(c4ccc(OCC5COC(Cn6cncn6)(c6ccc(F)cc6F)C5)cc4)CC3)cc2)c1=O (stereo not given)	inactive	inactive	inactive	inactive
COC(=O)c1ccc(N2CCN(C)CC2)c(NC(=O)c2cccc(OC)c2)c1	inactive	inactive	inactive	inactive
C/C=C/C=C/C(=O)O[C@@H]1C=C2COC(=O)[C@]2(O)[C@@]2(C)CCCC(C)(C)[C@H]12	inactive	inactive	inactive	inactive
CCOc1ccc(CCNC(=O)c2cc3sc(Cl)cc3n2C)cc1OCC	inactive	inactive	inactive	inactive
Cc1cccc(-c2[nH]ncc2-c2ccnc3ccccc23)n1	inactive	inactive	inactive	inactive
COc1ccc(S(=O)(=O)Nc2cc(Cl)cc(Cl)c2OC)cc1N1CCNCC1	inactive	inactive	inactive	inactive
COC(=O)CC[C@@H](C)C1CCC2C3CCC4C[C@H](OC(C)=O)CCC4(C)C3C[C@H](O)C21C (stereo not given in full)	inactive	inactive	inactive	inactive
O=C(C1CCCCC1)N(CCN1CCN(c2ccccc2O)CC1)c1ccccn1	inactive	inactive	inactive	inactive
CC(F)(F)CN1CCOc2c(nn(-c3ccccc3Cl)c2-c2ccc(Cl)cc2)C1=O	inactive	inactive	inactive	inactive
CCOC(=O)c1ccc(OCCC2CCN(c3ccc(C)nn3)CC2)cc1	inactive	inactive	inactive	inactive
O=S(=O)(Nc1cc(Cl)c(Oc2cnc3ccccc3c2)c(Cl)c1)c1ccc(Cl)cc1Cl	inactive	inactive	inactive	inactive
CC12CCC3C1C(c1c(cc(O)c(C(=O)c4ccccc4)c1O)O2)C3(C)C (stereo not given)	inactive	inactive	inactive	inactive
CCOC(=O)c1cnn(-c2ccccc2)c1NC(=O)c1cc2nc(-c3ccco3)cc(C(F)(F)Cl)n2n1	inactive	inactive	inactive	inactive
CC(=O)OC1CC2(C)C(CCC(C)C23Cc2c(O)cc(CO)c(C=O)c2O3)C(C)(C)C1O (stereo not given)	inactive	inactive	inactive	inactive
Cc1ccccc1CN1CCn2c1nc1c(c2=O)CN(Cc2ccccc2)CC1	inactive	inactive	inactive	inactive
O=C(NCC1(c2nc(-c3ccccc3)cs2)CCOCC1)c1cccc(-c2noc(C(F)(F)F)n2)c1	inactive	inactive	inactive	inactive
CC(C)=CCc1cc2c(cc1O)OC[C@H]1c3ccc(O)cc3O[C@@H]21	inactive	inactive	inactive	inactive
CCOC(=O)c1csc(Nc2ccc(Cl)cc2)n1	inactive	inactive	inactive	inactive
C=C1C(=O)O[C@@H]2C=C(COC(C)=O)CC/C=C(\CO)CC[C@@H]12	inactive	inactive	inactive	inactive
CC(=O)O[C@@H]1CC2C(/C=C(\C)C(=O)[C@@]3(O)C[C@@H](C)[C@H](OC(=O)c4ccccc4)C3/C=C/1C)C2(C)C (stereo not given in full)	inactive	inactive	inactive	inactive
Cc1cc(-c2ncc(-c3cccnc3)cc2/C=C/c2ccccc2)cnc1-c1cccnc1	inactive	inactive	inactive	inactive
COc1cc(C(=O)O)ccc1NC(=O)C1NC(CC(C)(C)C)C(C#N)(c2ccc(Cl)cc2F)C1c1cccc(Cl)c1F (stereo not given)	inactive	inactive	inactive	inactive
Cc1sc2c(c1C)C(c1ccc(Cl)cc1)=N[C@H](CC(=O)NCCCCNC(=O)COc1cccc3c1C(=O)N([C@H]1CCC(=O)NC1=O)C3=O)c1nnc(C)n1-2	1.58 µM (active)	inactive	1.78 µM (active)	inactive
CC(C)(CNC(=O)c1cccc(-c2noc(C(F)(F)F)n2)c1)c1coc(-c2ccccc2)n1	inactive	inactive	inactive	inactive
CN(C)C(=O)C(=O)c1cn(C)c2cc(Cl)c(C(=O)N3CCC(Cc4ccc(F)cc4)CC3)cc12	inactive	inactive	inactive	inactive
C/C(=C\CO[C@@H]1O[C@H](CO[C@H]2OC[C@](O)(CO)[C@H]2O)[C@@H](O)[C@H](O)[C@H]1O)C(C)(C)O	inactive	inactive	inactive	inactive
Cc1ccc(N2CCN(CCC3NC(=O)c4ccccc43)CC2)cc1C (stereo not given)	inactive	inactive	inactive	inactive
C=C(COC(=O)C(O)C(O)CN)C12OC1C1(C)C(=CC2=O)C(O)C(O)CC1C (stereo not given)	inactive	inactive	inactive	inactive
